LGR2 antag: inhibitors of bursicon-induced LGR2 CRE-luciferase signal, primary screen, cell-based, HEK293, CRE-luciferase reporter, bursicon stimulation; AID 720647, 2013; inhibition, % at 9.99 µM; 380,000 tested, 0.35% active; bursicon-stimulated, 4 h; Drosophila bursicon receptor LGR2 (rickets);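 active = drop in luminescence signal, shown as inhibition above about 50% in the replicate tests, limit read from the data, passing the limit was not always enough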;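 note: agonist challenge used bursicon conditioned medium at about half maximal strength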
TWEAK-Fn14 inh: inhibitors of TWEAK-Fn14 signaling, primary screen, luciferase reporter cells, uHTS; TWEAK-stimulated Fn14 reporter cells, luciferase luminescence, 8 h; 360,000 tested, 2% active; inhibition, % at 10 µM; in the data active = inhibition above about 50%
EWS-Fli inh: EWS/Fli-driven NR0B1 reporter inhibitors, primary screen, A673 cells, NR0B1 luciferase, luminescence, MLPCN library. viability-normalised. inhibition, % at 12.6 µM. 350,000 tested, 0.67% active. AID 651661, 2012;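 active = mean inhibition of at least 50% after viability correction, with every replicate also passing that limit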;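 note: firefly luciferase signal divided by Alamar Blue viability fluorescence both relative to DMSO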
EBV LMP1 NFkB: EBV LMP1-driven NF-kappaB luciferase reporter inhibitors, primary screen, cell-based, luminescence, single point; LMP1-induced NF-kappaB luciferase reporter cells; AID 504558, 2011; 350,000 tested, 0.69% active; inhibition, % at 12.5 µM; in the data active = inhibition above about 41%;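 note: 0% = neutral control wells and 100% = reference inhibitor control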
TROY signal inh: inhibitors of TROY-driven NF-kB signaling, primary screen, Q293 LMP1-TROYcd cells, NF-kB luciferase, uHTS; AID 1347056, 2019; inhibition, % at 10 µM; 360,000 tested, 0.98% active; Q293 LMP1-TROYcd NF-kB luciferase reporter, 4 h;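 active = compounds whose plate-normalised and pattern-corrected inhibition of the luciferase reporter signal at the single screening dose is 50% or more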
Numbers without * were called inactive; ? = inconclusive; · = no result shown. Most compounds without a hit are left out; they make up all but 2.5% or so of the library.

SMILES	LGR2 antag	TWEAK-Fn14 inh	EWS-Fli inh	EBV LMP1 NFkB	TROY signal inh
Cn1c(=O)c2c(ncn2CCC(=O)N/N=C/c2cccnc2)n(C)c1=O	·	84.0*	2.1	2.4	-0.2
O=C(Nc1ccc(S(=O)(=O)N2CCOCC2)cc1)c1ccc([N+](=O)[O-])cc1Cl	-10.0	-35.2	10.3	-6.2	-4.0
CCN(CC)c1ccc(/C=N/Nc2nc3ccccc3[nH]2)c(O)c1	·	53.1*	·	55.1*	54.8*
O=C(NCC1CC1)[C@@H]1[C@@H](CO)[C@@H]2Cn3c(cccc3=O)[C@@H]2N1C(=O)CC1CC1	24.3	·	5.6	·	·
CC1=CC(C)(C)Nc2ccc(OC(=O)c3ccco3)cc21	-21.8	87.8*	·	-36.2	37.9
C[C@H](CO)N1C[C@H](C)[C@@H](CN(C)Cc2ccccn2)Oc2cc(-c3ccc(C#N)cc3)ccc2S1(=O)=O	-7.9	·	-9.2	·	·
Cc1ccc([N+](=O)[O-])cc1N(CC(=O)Nc1ccc(S(=O)(=O)Nc2cccc(C(F)(F)F)c2)cc1)S(C)(=O)=O	11.4	84.8*	·	-54.4	69.9*
COc1ccc(C(=O)OCC(=O)c2c[nH]c3ccccc23)c(OC)c1	-28.2	0.8	-58.7	-32.5	-25.1
O=C(Cn1ncc(Cl)c(Cl)c1=O)NC1CCCCC1	2.6	84.0*	50.8*	-49.7	31.9
COc1ccc(-c2nn(-c3ccccc3)cc2/C=N/NC(=O)c2cccc(S(=O)(=O)Nc3ccccc3OC)c2)cc1	-5.6	3.5	1.0	-3.0	-24.7
O=S(=O)(Nc1ccc(C(O)(C(F)(F)F)C(F)(F)F)cc1)c1ccc(Cl)c2nonc12	·	76.0*	·	·	10.1
COc1ccc(S(=O)(=O)N2CCCCCC2)cc1C(=O)OCc1cccc(OC)c1OC	4.7	23.4	-2.9	45.9*	21.0
CCc1ccc(-c2nc(C(N)=O)c3[nH]c(=O)n(-c4ccccc4OC)c3n2)cc1	·	21.8	62.7*	4.5	19.4
CCc1cc2c(nc1CC)CCCN2S(=O)(=O)c1ccc(F)cc1	-2.7	·	7.8	·	·
CC1=CC(=C2C(=O)c3ccccc3C2=O)C=C(C)N1C	-11.9	10.2	·	-17.7	-21.3
CC(O)c1cccc(NC(=O)CC(c2ccccc2)c2ccccc2)c1 (stereo not given)	9.4	86.4*	3.4	2.2	-2.4
Oc1c(N=NC(=S)Nc2ccccc2F)c2ccccc2n1Cc1ccccc1	10.0	20.5	43.3	45.1*	30.4
c1ccc(COc2ccc(OCCCN3CCCC3)cc2)cc1	?	50.8*	-11.1	1.1	34.7
C[C@@H]1CN([C@@H](C)CO)C(=O)c2cc(NC(=O)c3ccccc3)ccc2O[C@@H](C)CCCCO[C@@H]1CN(C)S(=O)(=O)c1ccc(Cl)cc1	-6.5	·	4.8	·	·
COc1cc(C(=O)NC2CCN(C)CC2)ccc1Nc1ncc2c(n1)N(Cc1ccccc1)CCC(=O)N2C	-7.2	12.8	54.9*	-3.9	-27.0
O=C1OCC2=C1C(c1ccc(F)cc1)c1cc3c(cc1N2)OCCO3 (stereo not given)	-5.5	49.5	46.0	-6.4	13.9
COc1ccc(/C=c2\s/c(=C/C(=O)c3ccc(C)cc3)[nH]c2=O)c(OC)c1	-0.4	-37.4	-13.1	1.7	-2.4
CNC(=O)C[C@H]1CC[C@@H]2[C@H](COC[C@H](O)CN2S(=O)(=O)c2ccccc2Cl)O1	13.7	·	·	·	·
COc1ccc(C2NC(=O)NC(C)=C2C(=O)OC2CCCC(C)C2)cc1 (stereo not given)	18.3	72.7*	1.0	11.4	44.3
Cc1noc(C)c1S(=O)(=O)N(C)C[C@@H]1Oc2ccc(NS(=O)(=O)c3cccs3)cc2C(=O)N([C@H](C)CO)C[C@@H]1C	11.4	·	8.1	·	·
SMILES	LGR2 antag	TWEAK-Fn14 inh	EWS-Fli inh	EBV LMP1 NFkB	TROY signal inh
CCOc1ccccc1C(=O)NC1CC2CCCC(C1)N2Cc1nnnn1Cc1ccco1 (stereo not given)	·	-8.2	·	57.2*	-4.1
CCCCN(Cc1cc2cc(OC)ccc2[nH]c1=O)S(=O)(=O)c1ccc(C)cc1	16.1	52.1*	8.4	-0.7	46.2
Cc1c(C)c2cccnc2c2ncccc12	·	-36.1	·	86.3*	6.5
CCCCNc1c(-c2ccc(OC)c(Sc3ccc(OC)cc3)c2)nc2ccccn12	-15.1	57.2*	·	13.3	6.8
COc1cc(C=C(C(C)=O)C(C)=O)ccc1O	·	-19.3	·	6.8	-13.3
O=C(NC1CC1)c1ccc(-c2nc3ccccc3s2)s1	·	96.7*	·	42.3*	70.8*
C[C@H]1CN([C@@H](C)CO)C(=O)Cc2cc(NC(=O)Cc3cn(C)c4ccccc34)ccc2O[C@@H]1CN(C)Cc1ccncc1	4.7	·	10.7	·	·

Screening data deposited in PubChem by several laboratories.
